CSC inhib – blocks cancer stem cells; 300,000 compounds, 1.1% hits; inhibition, % at 7.5 µM; cancer stem cell-like cells viability, luminescence; in the data active means inhibition above about 75%; inconclusive means no clear call, values can overlap the other calls; tested in HMLE shEcad cells
Beta apoptosis – blocks beta cell apoptosis | protection from apoptosis, % (no concentration beside the values) | INS-1E cytokine-induced death, ATP luminescence, 48 h; percent of positive-control rescue, neutral wells zero | 300,000 compounds, 0.8% hits;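 active means Every replicate reaches about 75%, or at least half do and their mean reaches it too, limit read from the data; inconclusive means At least half of replicates reach the limit but their mean does not; inactive means Under half of replicates reach the limit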;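 further: 0% = cytokine-treated negative control wells and 100% = positive control rescue; higher means more ATP so stronger rescue from cytokine killing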
Calb FLC – affects C. albicans growth with fluconazole; C. albicans CaCi-2 (fluconazole-resistant clinical isolate) + fluconazole, Alamar Blue growth, 48 h; 300,000 compounds, 0.57% hits; growth inhibition, % (no concentration beside the values);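 active means growth inhibition above about 58% in most replicates, limit read from the data, passing the limit was not always enough; inconclusive means exactly half the replicates above a set limit; inactive means most replicates below a set limit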;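 further: all wells also contain fluconazole at 8 µg/ml as a sub-toxic cotreatment; 0% = median of DMSO wells and 100% = median of geldanamycin control wells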
MPTP inh – permeability transition pore inhibition. isolated mouse mitochondria, Ca2+ swelling absorbance, 30 min. inhibition, % at 10 µM. 360,000 compounds, 1.4% hits. AID 602449;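 active means inhibition of 50% or more, scaled per plate between neutral and stimulator controls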;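 further: 0% = DMSO wells given calcium and 100% = 1 mM EGTA wells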
Mdm2-MdmX inh – disrupts the human Mdm2-MdmX interaction; O15151+Q00987; SaOS-2 split-luciferase Mdm2/MdmX complementation, luminescence; inhibition, % at 8 µM; 330,000 compounds, 3% hits; AID 485346;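 active means inhibition of at least 50% at 8 µM in the primary screen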
Target sequence (O15151 whole entry, looked up): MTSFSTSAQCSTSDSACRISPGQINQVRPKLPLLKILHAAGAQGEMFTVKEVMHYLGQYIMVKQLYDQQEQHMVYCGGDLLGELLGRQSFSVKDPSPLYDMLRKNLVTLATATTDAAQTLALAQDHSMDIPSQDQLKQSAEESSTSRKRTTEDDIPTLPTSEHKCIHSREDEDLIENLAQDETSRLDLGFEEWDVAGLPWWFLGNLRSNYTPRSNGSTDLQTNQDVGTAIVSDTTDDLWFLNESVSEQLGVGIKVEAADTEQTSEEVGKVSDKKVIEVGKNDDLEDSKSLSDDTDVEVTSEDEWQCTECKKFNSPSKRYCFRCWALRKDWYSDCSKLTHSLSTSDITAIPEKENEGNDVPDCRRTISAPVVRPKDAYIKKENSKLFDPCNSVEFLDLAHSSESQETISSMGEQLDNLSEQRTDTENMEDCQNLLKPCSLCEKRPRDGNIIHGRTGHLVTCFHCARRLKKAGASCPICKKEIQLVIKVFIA
Target sequence (Q00987 whole entry, looked up): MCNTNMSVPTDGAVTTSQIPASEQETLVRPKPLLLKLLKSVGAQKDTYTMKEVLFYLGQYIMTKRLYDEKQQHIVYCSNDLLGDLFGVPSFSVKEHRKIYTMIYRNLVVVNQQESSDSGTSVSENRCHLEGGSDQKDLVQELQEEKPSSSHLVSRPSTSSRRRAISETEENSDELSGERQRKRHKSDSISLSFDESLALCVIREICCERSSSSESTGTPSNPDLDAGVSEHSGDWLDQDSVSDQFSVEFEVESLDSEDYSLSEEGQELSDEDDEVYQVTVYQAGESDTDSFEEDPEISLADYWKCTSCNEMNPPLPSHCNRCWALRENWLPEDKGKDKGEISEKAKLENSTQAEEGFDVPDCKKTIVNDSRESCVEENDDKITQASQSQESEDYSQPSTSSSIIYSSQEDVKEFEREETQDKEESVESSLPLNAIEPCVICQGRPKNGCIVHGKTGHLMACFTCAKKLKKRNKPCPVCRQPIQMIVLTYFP
MPTP counter – mitochondrial membrane potential, counter-screen | 5,000 compounds, 78% hits | AID 624504 | inhibition, % at 10 µM | shares compounds with MPTP inh | isolated mitochondria, Rhodamine 123 fluorescence; in the data active means inhibition above about 22%;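 further: 0% = DMSO vehicle and 100% = positive control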
MPTP swell DR – MPTP inhibition, dose response swelling confirmation. isolated mitochondria swelling, absorbance. shares compounds with MPTP inh. IC50, µM. 780 compounds, 58% hits; in the data active means IC50 below about 20 µM
MPTP cs DR – active in counter-screen for permeability transition pore inhibitors; shares compounds with MPTP inh; AID 651564; 780 compounds, 49% hits; isolated mitochondria counterscreen, fluorescence read-out; IC50, µM; in the data active means IC50 below about 80 µM
The depositor's hits bear a star; ? = inconclusive; . = no result given. Rows were chosen to be rich in hits. Some 4.8% of all compounds tested hit in one or more screens of this group.

SMILES | CSC inhib | Beta apoptosis | Calb FLC | MPTP inh | Mdm2-MdmX inh | MPTP counter | others
OC(CN1CCCCCC1)CN(c1ccccc1)c1ccccc1 (stereo not given) | -5 | 31 | -69 | 67* | -4 | 51*
CC(C)(C)CC(C)(C)NCC(O)COc1ccc2c(c1)CCC2 (stereo not given) | 39 | 3 | 0 | 95* | 48 | -12 | MPTP swell DR=4.2*;MPTP cs DR=48*
Cc1ccc(NC(=O)Cn2c(/C=C/c3ccccc3)nc3ccccc32)cc1C | 14 | -30 | -22 | 63* | 45 | 60*
O=C(NC(c1ccc(Cl)cc1)c1c(O)ccc2ccccc12)c1ccccc1 (stereo not given) | 107* | 98* | . | 80* | . | 59*
Cc1ccc(C(=O)NCC(=O)NCC(=O)OCc2ccc(Oc3ccc([N+](=O)[O-])cc3)cc2)cc1 | -6 | 11 | -1 | 51* | 25 | 52*
Cc1cc(CN2CCCC(C(=O)Nc3cccc(-n4cccn4)c3)C2)cc(C)c1O (stereo not given) | -5 | 3 | -6 | 70* | 6 | 85*
COC(=O)c1cccc(NC(=O)Nc2ccc(Cl)cc2Cl)c1 | 2 | 6 | 1 | 84* | 19 | 75*
O=C(C(=NNc1ccccc1)C(=S)Nc1ccccc1)c1ccccc1 | . | . | . | 5 | . | .
COc1ccc(NC(=O)CSc2nnc(-c3cccc(O)c3)o2)cc1 | . | -3 | -4 | -1 | -24 | .
CCNC(=O)Nc1cc(S(=O)(=O)Nc2ccc(OC)cc2)ccc1N1CCOCC1 | -13 | 89* | . | 94* | 27 | 93*
COC(=O)[C@]12CCCCC=C1N(Cc1ccccc1)C(=O)[C@H](CC(=O)NCC13CC4CC(CC(C4)C1)C3)C2 | . | . | . | -2 | . | .
CC(=O)c1cccc(N=c2scc(-c3ccc(S(=O)(=O)N4CCOCC4)cc3)n2CCO)c1 | 14 | 75* | ? | 97* | -2 | 87*
O=S(=O)(Nc1cc(Cl)ccc1-n1cncn1)c1cc(Br)ccc1Br | . | 31 | . | 66* | 44 | 93*
CCOc1ccc(CSCCNC(=S)Nc2ccc(OC)cc2)cc1 | 5 | -2 | 7 | 17 | 12 | .
CC(=O)C1=CCC(c2ccc(C)cc2)N(S(=O)(=O)c2ccc(Cl)cc2)C1 (stereo not given) | . | . | . | 0 | . | .
O=C(N/N=C/c1cccs1)c1[nH]ncc1Br | 14 | 7 | -15 | -1 | -9 | .
Cc1cc(C)c2nc(-c3ccccn3)cc(C(=O)NCCc3ccc(S(N)(=O)=O)cc3)c2c1 | 25 | 10 | 31 | 1 | 44 | .
O=C(CN1C(=O)NC2(CCOc3ccccc32)C1=O)NCC(F)(F)F (stereo not given) | -14 | -9 | -3 | 0 | 0 | .
COc1cccc(CNC(=O)[C@@H]2CCCN2C(=O)[C@H]2CCCCN2C(=O)c2cccc3ccccc23)c1 | . | . | . | 0 | . | .
O=C(NCc1ccco1)c1ccccc1NS(=O)(=O)c1ccc(Cl)s1 | -4 | -2 | 62 | 90* | -2 | 79*
CN(C)CCNc1oc(COc2ccc(-c3ccccc3)cc2)nc1C#N | -4 | -4 | -36 | 75* | 44 | -18 | MPTP swell DR=5.9*;MPTP cs DR=54*
CCOC(=O)c1c(C)n(C)c2ccc(OC)c(NC(=O)CCN3CCC(Cc4ccccc4)CC3)c12 | -2 | 3 | 1 | 2 | 24 | .
CC1(C(=O)Nc2ccc3c(c2)OCCO3)CCC(=O)N1C1CCN(Cc2ccccc2)CC1 (stereo not given) | . | . | . | -2 | . | .
CN(CCC(=O)c1ccccc1)CCC(=O)c1ccccc1 | 5 | -10 | -3 | -1 | -17 | .
CC(=O)OCC1(C)CN(c2ccccc2)N(C(=O)c2ccc(C(C)(C)C)cc2)C1=O (stereo not given) | . | . | -45 | -1 | . | .
SMILES | CSC inhib | Beta apoptosis | Calb FLC | MPTP inh | Mdm2-MdmX inh | MPTP counter | others
COc1cc(C(O)c2nc(-c3ccc(N(C)C)cc3)cs2)ccc1F (stereo not given) | . | . | . | 64* | . | 66*
CCCCn1c(SCC(=O)Nc2nnc(C(C)C)s2)nc2c1c(=O)n(C)c(=O)n2C | 1 | 22 | 7 | -1 | 0 | .
O=[N+]([O-])c1ccc(N/N=C/C=C/c2ccco2)cc1 | 11 | . | -1 | 76* | -46 | 70*
Cc1cc(C)cc(NC(=O)Nc2ccc3c(c2)CCC3)c1 | 32 | 6 | -13 | 53* | 35 | 94*
CCOc1cccc(CN2CCCC(C(=O)Nc3cccc(-n4cccn4)c3)C2)c1 (stereo not given) | 7 | -1 | 4 | 1 | 25 | .
Cc1cc(-c2nc(C)c(-c3nnc(SCC(=O)Nc4cc(Cl)cc(Cl)c4)n3C)s2)no1 | 4 | 0 | -5 | 12 | 24 | .
C=CCn1c(-c2ccc(S(=O)(=O)N3CCOCC3)cc2)csc1=Nc1ccccc1 | 27 | 6 | -4 | 58* | 1 | 100*
Cc1ccc(S(=O)(=O)N2CC3C(=O)C[C@@H](c4ccccc4)N(S(=O)(=O)c4ccc(CCCOCCOCCNC(=O)OC(C)(C)C)cc4)C3CC2c2ccccc2)cc1 (stereo not given in full) | . | . | . | 2 | . | .
Cc1ccc(-c2nn(-c3ccccc3)cc2CNCc2ccccc2)cc1 | 73 | -2 | 3 | 96* | 36 | -3 | MPTP swell DR=4.7*;MPTP cs DR=30*
Clc1ccc(/C(Cc2nc3ccccc3[nH]2)=N\Nc2ccccc2)cc1 | 12 | 3 | -45 | 86* | 15 | 70*
Cc1noc(C)c1C(=O)Nc1ccc(Cl)cc1C(F)(F)F | 0 | -5 | -10 | -3 | 13 | .
COc1cc(NC(=O)c2cc(-c3cc(F)ccc3OC(C)C)n[nH]2)cc(OC)c1OC | . | . | . | 1 | . | .
NCCNC(=O)c1c(O)c2cccc3c2n(c1=O)CCC3 | . | . | 4 | -1 | -22 | .
Cc1ccc(NC(=S)NCc2ccc(Cl)cc2)c(C)c1 | -1 | 6 | -2 | 3 | 6 | .
Nc1cc(=O)nc(SCC(=O)N(C2CCCCC2)C2CCCCC2)n1-c1ccccc1 | -1 | -2 | 3 | 64* | -27 | -12 | MPTP swell DR=>100;MPTP cs DR=>80
CNC(=S)Nc1ccc(C23CC4CC(CC(C4)C2)C3)cc1 | 44 | 16 | -36 | 52* | -18 | 66*
COC(=O)[C@]12CCCCC=C1N(Cc1ccc3c(c1)OCO3)C(=O)[C@H](CC(=O)NCCC(C)C)C2 | . | . | . | 1 | . | .
COc1cc(CCc2ccccc2)c(C(=O)O)c(O)c1C/C=C(/C)CCC=C(C)C | . | . | . | 87* | 18 | 56*
COC(=O)/C(=C\Nc1cccc(Cl)c1C)c1ncc(C(F)(F)F)cc1Cl | -3 | 7 | 3 | 75* | 29 | 8 | MPTP swell DR=19*;MPTP cs DR=>80
CCc1ccc(S(=O)(=O)NCc2ccc(C(=O)NCCN(Cc3ccccc3)C(C)C)cc2)cc1 | . | . | . | 97* | . | 93*
CCOC(=O)c1sc(NC(=O)Nc2ccc(Cl)cc2)nc1C | 36 | 27 | 6 | 97* | -62 | 67*
CCCCCC/C(C)=C1/SC(=S)NC1=O | . | . | ? | 83* | 22 | 75*
COc1cc(OC)c(NC(=O)c2cc3ccccc3cc2O)cc1Cl | . | . | . | 90* | . | 33*
